PubChem BioAssay AID1259418 (Broad Institute, 2018)
Screen size: about 3,400 compounds; about 840 (25%) were called active. Not shown: some 11% with an inconclusive outcome. The list is a sample of the results. Measured potencies and affinities stand elsewhere. Values without a mark were called inactive.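 Rule for the calls: active = fitted half-maximal concentration of signal decrease at or below twice the sample's top tested concentration; inconclusive = flat curve between -70 and -30 percent, or poor fit; inactive = flat within 30 percent, signal rise, or potency above limit.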

Assay: T. gondii growth inhibition with IFN-gamma, dose response, cell-based, ME49Luc, HeLa, luciferase, 72 h (AID 1259418)
Details: T. gondii ME49Luc in IFN-y HeLa, stronger effect = lower value, -100% = high-dose IFN-γ control wells; at 19.5 µM unless noted
Work on `COc1cc(OC)c(NC(=O)Nc2ccc(-c3nc(-c4ccccc4)co3)cc2)cc1Cl` yielded a max activity of 24.2%.
`CCOC(=O)CSc1nc(NCCc2ccc(OC)c(OC)c2)c2ccccc2n1` gave a max activity of 24.2% [at 0.68 µM].
In the case of `Cc1ccc(-c2nc(CN3CCN(C(=O)Nc4ccccc4C(F)(F)F)CC3)c(C)o2)cc1`, the max activity is reported as 15.9% [at 0.16 µM].
With `O=C(Nc1ccc(-c2nc(-c3ccccc3)co2)cc1)c1ccc2c(c1)OCO2` the max activity was 22.1% [at 0.35 µM].
For `COc1ccc(OC)c(NC(=O)Nc2ccc(-c3nc(-c4ccc(C)cc4C)co3)cc2)c1`, the max activity was 12.1% [at 0.35 µM].
`COc1cccc(-c2nc3c(s2)CN(C(=O)Nc2ccc(Br)cc2)CC3)c1` gave a max activity of 6.77%.
Work on `Cc1ccc(-c2nc(Cn3nnc(-c4nc(-c5ccc(OCC(C)C)cc5)no4)c3C)c(C)o2)cc1` yielded a max activity of 21.2% [at 0.16 µM].
Work on `CCOC(=O)C1CCN(S(=O)(=O)c2cc(-c3nc(C(C)(C)C)cs3)cs2)CC1` yielded a max activity of 7.71% [at 0.68 µM].
`CN1C(=O)CCc2cc(NC(=O)c3ccncc3)ccc21` gave a max activity of -16.2% [at 2.6 µM].
`CN1C(=O)CCc2cc(NC(=O)c3ccsc3)ccc21` showed a max activity of 74.1% [at 10 µM].
`Cc1ccc(-c2coc(-c3ccc(NC(=O)c4ccc(Br)o4)cc3)n2)cc1` showed a max activity of 38% [at 2.6 µM].
Molecule `O=C(Nc1ccc(-c2nc(-c3ccccc3)co2)cc1)Nc1cccc(F)c1` has a max activity of 13.5%.
`Cc1nc(-c2ccc(F)cc2)sc1-c1ccc(SCCN2CCCCCC2)nn1` showed a max activity of 9.96%.
`COc1ccc(CC(=O)Nc2ccc(-c3nc(-c4ccc(C)cc4)co3)cc2)cc1` gave a max activity of 16.4% [at 0.35 µM].
Work on `COc1ccc(-c2ccc(OCCNC(=O)c3sc(-c4ccccc4)nc3C)nn2)cc1` yielded a max activity of 13.2% [at 0.16 µM].
`O[C@H](CNC[C@@H](O)[C@H]1CCc2cc(F)ccc2O1)[C@@H]1CCc2cc(F)ccc2O1` showed a max activity of -7.92% [at 0.3 µM].
`CNc1ncc(CN(C)C(=O)c2csc(C)n2)cn1` showed a max activity of 20.8%.
Molecule `Cc1ccc2c(c1)cc(S(=O)(=O)c1ccccc1)c(=O)n2CC(=O)NCc1ccccc1Cl` has a max activity of 7.82% [at 0.68 µM].
In the case of `O=C(NCCc1csc(-c2ccccc2)n1)[C@H]1CSCN1C(=O)Cc1cccs1`, the max activity is reported as 12.6%.
For `COc1ccc(C(=O)Nc2ccc(-c3nc(-c4ccc(C)cc4C)co3)cc2)cc1OC`, the max activity was 45%.
`Cc1ccc(-c2coc(-c3ccc(NC(=O)Nc4ccc(F)cc4F)cc3)n2)cc1` gave a max activity of 92.1%.
`COc1cc(C(=O)Nc2ccc(-c3nc(-c4ccc(C)cc4C)co3)cc2)cc(OC)c1OC` gave a max activity of 27.4% [at 5 µM].
For `Cc1ccc(C)c(-c2coc(-c3ccc(NC(=O)c4ccccc4)cc3)n2)c1`, the max activity was 11.8% [at 2.6 µM].
In the case of `O=C(Nc1ccc(-c2nc(-c3ccccc3)co2)cc1)Nc1cc(F)ccc1F`, the max activity is reported as 10.9% [at 2.6 µM].
For `COc1ccc(C(=O)Nc2ccc(-c3nc(-c4cc(C)ccc4C)co3)cc2)cc1OC`, the max activity was 9.52% [at 0.35 µM].
In the case of `COc1ccc(C)cc1NC(=O)Nc1ccc(-c2nc(-c3ccc(C)cc3C)co2)cc1`, the max activity is reported as 20.4%.
With `COc1ccccc1NC(=O)Nc1ccc(-c2nc(-c3cc(C)ccc3C)co2)cc1` the max activity was 9.93% [at 0.16 µM].
Work on `COC(=O)c1ccc(NC(=O)Nc2ccc(-c3nc(-c4ccccc4)co3)cc2)cc1` yielded a max activity of 75.7% [at 10 µM].
In the case of `Cc1nc(CCNC(=O)C2CCN(C(=O)c3ccc(Br)o3)CC2)cs1`, the max activity is reported as 9.93% [at 5 µM].
`COc1cc(C(=O)Nc2ccc(-c3nc(-c4cc(C)ccc4C)co3)cc2)cc(OC)c1OC` showed a max activity of -22.7% [at 0.16 µM].
`Cc1ccc(-c2coc(-c3ccc(NC(=O)c4cccs4)cc3)n2)cc1` showed a max activity of 20.5% [at 0.35 µM].
Work on `Cc1ccc(C)c(-c2coc(-c3ccc(NC(=O)c4cccs4)cc3)n2)c1` yielded a max activity of 62.5%.
With `COc1cc(NC(=O)Nc2ccc(-c3nc(-c4ccc(C)cc4)co3)cc2)cc(OC)c1OC` the max activity was -16.6% [at 0.68 µM].
Molecule `COC[C@H]1CN(C)C[C@]12CCN(C(=O)c1cc3ccccc3s1)C2` has a max activity of 13.1%.
`COc1ccccc1-c1nc(C)c(-c2ccc(SCC(=O)OCc3ccccc3)nn2)s1` showed a max activity of 8.29% [at 10 µM].
For `Cc1oc(-c2cccc(Cl)c2)nc1CSc1nc2c(c(=O)[nH]1)CN(Cc1ccc(F)cc1)CC2`, the max activity was 15.7%.
With `Cc1cccc(C)c1NC(=O)CN1CCC2(CC1)N=C(c1ccc(F)cc1)C(=O)N2` the max activity was 10% [at 1.35 µM].
Molecule `Cc1nc(OCC(=O)Nc2cccc(Cl)c2C)c2ccccc2n1` has a max activity of 33.5% [at 0.16 µM].
Molecule `CCCCNC(=O)CC1N=C2c3ccccc3N=C(SCc3ccc(F)cc3)N2C1=O` (stereo not given) has a max activity of 8.45% [at 2.6 µM].
`COc1ccc(CNC(=O)CC2N=C3c4ccccc4N=C(SCc4ccccc4F)N3C2=O)cc1` (stereo not given) gave a max activity of 17.8% [at 10 µM].
In the case of `Cc1ccc(CSC2=Nc3ccccc3C3=NC(CC(=O)NCc4ccc(F)cc4)C(=O)N23)cc1` (stereo not given), the max activity is reported as 13.6% [at 1.35 µM].
For `COc1ccc(CNC(=O)CC2N=C3c4ccccc4N=C(SCc4cccc(F)c4)N3C2=O)cc1` (stereo not given), the max activity was 12.5% [at 1.35 µM].
Work on `COc1ccc(CNC(=O)CCC2N=C3c4ccccc4N=C(SCc4ccc(C)cc4)N3C2=O)cc1` (stereo not given) yielded a max activity of 16.4% [at 1.35 µM].
Work on `COc1ccc(CNC(=O)CC2N=C3c4ccccc4N=C(SCc4ccc(C)cc4C)N3C2=O)cc1` (stereo not given) yielded a max activity of -42%.
`CCOc1ccccc1-c1nc(CSc2nc3c(c(=O)[nH]2)CN(Cc2ccccc2)CC3)c(C)o1` gave a max activity of 18.7%.
For `O=C1CCc2cc(NC(=O)C3CCC3)ccc2N1`, the max activity was -4.89% [at 0.68 µM].
In the case of `CCC(=O)N1CCC2(CC1)Nc1cc(F)ccc1-n1cccc12`, the max activity is reported as 8.79% [at 0.68 µM].
For `CC1CCCN(c2nc(-c3ccc(Cl)cc3)nc3ccccc23)C1` (stereo not given), the max activity was -6.84% [at 2.6 µM].
In the case of `COc1ccccc1-c1nc(C)c(-c2ccc(SCc3cccc(C)c3)nn2)s1`, the max activity is reported as 12.4% [at 10 µM].
Molecule `COCCCNC1=NCCNC12CCN(S(=O)(=O)c1ccc(C)c(C)c1)CC2` has a max activity of 15.1% [at 0.16 µM].
`Clc1ccccc1CSc1nc(NC2CCCCC2)c2ccccc2n1` showed a max activity of 13.8%.
`Cc1ccc(-c2nc3c(s2)CN(C(=O)Nc2ccccc2C(F)(F)F)CC3)cc1` gave a max activity of 101% [at 10 µM].
`COc1ccc(-c2nc(Nc3cc(C)ccc3C)c3ccccc3n2)cc1` showed a max activity of 25.6%.
Molecule `CCCNC(=O)N1[C@H](C#N)[C@H](c2ccc(-c3ccccc3F)cc2)[C@H]1CO` has a max activity of -14.6%.
`CCCNC(=O)N1[C@H](C#N)[C@@H](c2ccc(-c3ccccc3F)cc2)[C@H]1CO` gave a max activity of -20.5% [at 0.6 µM].
Molecule `CCc1nc(OCC(=O)Nc2cc(Cl)c(OC)cc2OC)c2ccccc2n1` has a max activity of 17% [at 0.16 µM].
Work on `COc1ccc(OC)c(NC(=O)N2CCc3nc(-c4ccc(C)cc4)sc3C2)c1` yielded a max activity of 13.3%.
`CN1C(=O)CCc2cc(NC(=O)c3ccco3)ccc21` showed a max activity of 172%.
With `COc1ccc(OC)c(NC(=O)N2CCc3nc(-c4ccccc4)sc3C2)c1` the max activity was 6.12%.
For `CCC(C(=O)N1CCC[C@@H]1C(=O)NCCc1csc(-c2ccccc2)n1)c1ccccc1` (stereo not given in full), the max activity was 13.1% [at 2.6 µM].
In the case of `Cc1ccc(CN2CCCn3nc(C(=O)N4CCC(N5CCCCC5)CC4)cc3C2=O)cc1`, the max activity is reported as -18.3% [at 5 µM].
Molecule `O=C(Nc1ccc(-c2nc(-c3ccccc3)co2)cc1)NC1CCCCC1` has a max activity of 71.1%.
`Cc1ccc(-c2nc(Cn3nnc(-c4nc(-c5ccc(Br)cc5)no4)c3C)c(C)o2)cc1` gave a max activity of 26.9%.
`Cc1cccc(-c2noc(-c3ccc(N4CCC(N5CCCCC5)CC4)nc3)n2)c1` showed a max activity of 26.5% [at 10 µM].
Molecule `Fc1cccc(-c2noc(-c3ccc(N4CCC(N5CCCCC5)CC4)nc3)n2)c1` has a max activity of 21.6% [at 5 µM].
`O=C(Cn1cccc1-c1nc(-c2ccccc2)cs1)N1CCC(N2CCCCC2)CC1` gave a max activity of 7.65% [at 10 µM].
`Cc1ccc(Nc2ncnc3c2cnn3-c2ccc(Cl)cc2)cc1` showed a max activity of 81.3% [at 10 µM].
Work on `O=C(Nc1ccc(Br)cc1)Nc1ccc(-c2nc(-c3ccccc3)co2)cc1` yielded a max activity of -11.6%.
With `CCc1cc(C(=O)Nc2ccc(C)cc2-c2cc(C)[nH]n2)c2c(C)noc2n1` the max activity was 19.5% [at 10 µM].
With `O=C(NCCN1CCCC1)[C@H]1[C@H](CO)[C@H]2Cn3c(cccc3=O)[C@H]2N1Cc1ccccn1` the max activity was 48.1%.
For `C=CCN1C(=O)COC2(CCN(Cc3ccc(C)s3)CC2)C1C` (stereo not given), the max activity was 27.2%.
For `COc1ccc(NC(=O)CN2CCC3(CC2)N=C(c2ccc(F)cc2)C(=O)N3)cc1OC`, the max activity was -16.1% [at 10 µM].
`Cc1ccc2c(c1)cc(S(=O)(=O)c1ccccc1)c(=O)n2CC(=O)N1CCCC1` gave a max activity of -8.58% [at 5 µM].
In the case of `Cc1ccc2c(c1)cc(S(=O)(=O)c1ccccc1)c(=O)n2CC(=O)N1CCCCC1`, the max activity is reported as -6.78% [at 0.68 µM].
For `Clc1ccccc1-c1nc(NCCN2CCCc3ccccc32)c2ccccc2n1`, the max activity was 37.1%.
